High-throughput results as filed in PubChem.
USP30 inh: inhibitors of human USP30 deubiquitinase; Ubiquitin carboxyl-terminal hydrolase 30 (Homo sapiens), Q70CQ3; purified USP30, Ub-rhodamine cleavage fluorescence; inhibition, % at 25 µM; hit rate 5.3% among 47,000; AID 1645860, 2021
Target sequence (Q70CQ3 whole entry, looked up): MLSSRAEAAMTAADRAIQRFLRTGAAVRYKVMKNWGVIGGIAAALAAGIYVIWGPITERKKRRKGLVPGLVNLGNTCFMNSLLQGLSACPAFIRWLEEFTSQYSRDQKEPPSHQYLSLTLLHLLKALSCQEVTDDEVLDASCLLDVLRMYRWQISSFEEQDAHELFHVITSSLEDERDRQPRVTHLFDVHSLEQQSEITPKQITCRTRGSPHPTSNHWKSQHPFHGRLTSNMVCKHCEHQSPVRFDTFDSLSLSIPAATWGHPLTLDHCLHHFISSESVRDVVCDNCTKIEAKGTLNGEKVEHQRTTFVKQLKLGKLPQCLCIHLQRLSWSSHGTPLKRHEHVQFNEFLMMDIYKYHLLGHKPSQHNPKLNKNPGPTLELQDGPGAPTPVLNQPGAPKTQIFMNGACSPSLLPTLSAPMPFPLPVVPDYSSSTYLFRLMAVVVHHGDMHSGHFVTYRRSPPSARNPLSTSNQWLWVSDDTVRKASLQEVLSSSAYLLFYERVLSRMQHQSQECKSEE
OTUD3 inh: inhibitors of human OTUD3 deubiquitinase; purified OTUD3, Ub-rhodamine fluorescence, 2 h; inhibition, % at 25 µM; AID 1645858, 2021; hit rate 0.7% among 47,000
USP17 block: inhibitors of human USP17 deubiquitinase. purified USP17, Ub-rhodamine cleavage fluorescence, 3 h. hit rate 6.5% among 47,000. inhibition, % at 50 µM
USP28 inh: inhibitors of human USP28 deubiquitinase. hit rate 3% among 47,000. inhibition, % at 25 µM. Ubiquitin carboxyl-terminal hydrolase 28 (Homo sapiens), Q96RU2. purified USP28, Ub-rhodamine cleavage fluorescence, 30 min
* hit, by the source's call. Sampled rows, rich in hits. Any-hit rate of the full collection: about 11%. Rule as the data show it: active = inhibition above about 30%; inactive = the rest.

What do the screens show for `Cc1ccc(Cl)cc1NC(=O)c1ccc(C(=O)c2ccccc2)cc1`?
USP30 inh: 0; OTUD3 inh: 1; USP17 block: -7; USP28 inh: -1

Results for COc1ccc(N(CC(=O)Nc2cc(Cl)ccc2OC)S(=O)(=O)c2c(C)nn(C)c2C)cc1 ?
USP30 inh: -11; OTUD3 inh: 0; USP17 block: -5; USP28 inh: -6

What do the screens show for `Cc1ccc(Cc2nc(-c3cccc(-c4ccn[nH]4)c3)no2)cc1`?
USP30 inh: 2; OTUD3 inh: 7; USP17 block: 10; USP28 inh: 45*

What do the screens show for `CCc1ccc(C2c3c(oc4ccccc4c3=O)C(=O)N2c2nncs2)cc1` (configuration not stated)?
USP30 inh: 2; OTUD3 inh: -6; USP17 block: 51*; USP28 inh: -4

How did COc1ccc(NC(=O)CS(=O)(=O)c2[nH]c(-c3ccc(C)cc3)nc2-c2ccccc2)cc1Cl do in these assays?
USP30 inh: 60*; OTUD3 inh: -5; USP17 block: 21; USP28 inh: 9

Results for Cc1ccccc1-n1ncc(C(=O)Nc2cccc(C#N)c2)c1C1CC1 ?
USP30 inh: 0; OTUD3 inh: 5; USP17 block: 0; USP28 inh: 42*

How did CS(=O)(=O)c1ccc2nc(N(Cc3cccnc3)C(=O)c3ccc4ccccc4c3)sc2c1 do in these assays?
USP30 inh: 52*; OTUD3 inh: 21; USP17 block: 53*; USP28 inh: 20

What do the screens show for `CCOc1ccc(NC(=O)CSc2nnc(-c3ccccn3)n2Cc2ccco2)cc1`?
USP30 inh: -38; OTUD3 inh: -10; USP17 block: -33; USP28 inh: -9

Results for Cn1cc2c(n1)c(=O)n(Cc1ccc(F)cc1)c(=O)n2CC(=O)Nc1ccccc1F ?
USP30 inh: 5; OTUD3 inh: -8; USP17 block: 42*; USP28 inh: -20

Results for O=C(COc1ccccc1-c1nnc(-c2ccccc2)o1)NCCc1ccco1 ?
USP30 inh: -38; OTUD3 inh: 2; USP17 block: 35*; USP28 inh: 4

How did O=C(Nc1cccc(F)c1)c1cnn(-c2ccccc2)c1C1CCNCC1 do in these assays?
USP30 inh: 3; OTUD3 inh: -1; USP17 block: -16; USP28 inh: -3

Results for Cc1cc(C(=O)COC(=O)c2ccc[nH]c2=O)c(C)n1-c1ccc2c(c1)OCO2 ?
USP30 inh: -30; OTUD3 inh: -6; USP17 block: 67*; USP28 inh: 0

Results for Cc1cccc(OCCn2c(CCNC(=O)C3CCCCC3)nc3ccccc32)c1 ?
USP30 inh: 79*; OTUD3 inh: 14; USP17 block: 42*; USP28 inh: 11

How did O=C1C[C@@H]2O[C@H](CNC(=O)[C@@H]3CN(CCN3C(=O)C3CCOCC3)C(=O)[C@@H]3C[C@@H](CN3C3CCC3)N1)[C@@H](O)[C@H]2O do in these assays?
USP30 inh: -344; OTUD3 inh: -37; USP17 block: -64; USP28 inh: -73

What do the screens show for `CC(C)N1CCc2c(sc(NC(=O)CSc3ccc(F)cc3)c2C(N)=O)C1`?
USP30 inh: -3; OTUD3 inh: -3; USP17 block: -8; USP28 inh: 6

How did c1ccc(COc2ccc(-c3cc4nc(NCCc5ccncc5)ccn4n3)cc2)cc1 do in these assays?
USP30 inh: -58; OTUD3 inh: -17; USP28 inh: 12

Results for CC1CN(Cc2ccccc2)c2nc3c(c(=O)n(CCN4CCCCC4)c(=O)n3C)n2C1 (configuration not stated) ?
USP30 inh: 0; OTUD3 inh: -1; USP17 block: -1; USP28 inh: -4

What do the screens show for `COC1C(O)=C2C(=O)O/C(C)=C/C=C/C=C/C=C/CC(c3ccccc3)NC(=O)/C=C/C=C/C=C\C=C\C2(C)C1O` (configuration not stated)?
USP30 inh: -51; OTUD3 inh: 33*; USP17 block: 43*; USP28 inh: 31*

How did COc1ccc(-n2ncc(C(=O)N3CCN(c4cc(C)ccc4C)CC3)c2C2CCNCC2)cc1 do in these assays?
USP30 inh: 30*; OTUD3 inh: 20; USP17 block: -18; USP28 inh: 11

Results for COc1cccc2c1OCC(C(=O)NCc1ccc(F)cc1)=C2 ?
USP30 inh: -14; OTUD3 inh: -5; USP17 block: 0; USP28 inh: 51*

How did Cc1nc(NCCc2c[nH]c3ccccc23)cc(-c2cncc(-c3cc4ccccc4s3)c2)n1 do in these assays?
USP30 inh: -40; OTUD3 inh: -4; USP17 block: -2; USP28 inh: -13

Results for COc1ccc(C(=O)Nc2ccc(S(=O)(=O)N3CCCCC3)cc2)cc1 ?
USP30 inh: 0; OTUD3 inh: -2; USP17 block: -5; USP28 inh: 66*

How did Cc1ccc(C2(CN3CCN(CC4CCOC4)CC3)CC2)cc1 (configuration not stated) do in these assays?
USP30 inh: -2; OTUD3 inh: -1; USP17 block: -10; USP28 inh: -3

What do the screens show for `Cn1c(-c2c(N)n(Cc3ccc(Cl)cc3)c3nc4ccccc4nc23)nc2ccccc21`?
USP30 inh: -52; OTUD3 inh: -13; USP17 block: -13; USP28 inh: -17

Results for Cc1nc(C2COCCN2C(=O)c2noc3c2CCCC3)cc(=O)[nH]1 (configuration not stated) ?
USP30 inh: 12; OTUD3 inh: 18; USP17 block: -2; USP28 inh: 6

Results for O=C(/C=C/c1cccc([N+](=O)[O-])c1)N1CCc2ccccc21 ?
USP30 inh: -8; OTUD3 inh: 0; USP17 block: 0; USP28 inh: 8

Results for O=C(O)C1CCN(c2nccc(N3CCCC3)n2)CC1 ?
USP30 inh: -19; OTUD3 inh: -12; USP17 block: -18; USP28 inh: -17

What do the screens show for `CCc1nnc(-c2nnc(NCCOc3ccccc3OC)c3ccccc23)o1`?
USP30 inh: 34*; OTUD3 inh: 11; USP17 block: 20; USP28 inh: 8

Results for COc1ccc(CNC(=O)c2ccc(-c3csc(C)n3)cc2)cc1 ?
USP30 inh: 6; OTUD3 inh: -2; USP17 block: 8; USP28 inh: 4

What do the screens show for `CC(=O)Nc1cccc(N2CC(C(=O)NCc3cccc(C)c3)CC2=O)c1` (configuration not stated)?
USP30 inh: 1; OTUD3 inh: 0; USP17 block: 3; USP28 inh: -1

How did CNC(=O)NC(=O)CSc1nnc(-c2ccc(Cl)cc2)o1 do in these assays?
USP30 inh: 7; OTUD3 inh: -1; USP17 block: 33*; USP28 inh: 0

Results for Cc1nn(-c2ccc(Cl)cc2)c2[nH]c(=O)c(CNc3ccccc3)cc12 ?
USP30 inh: -14; OTUD3 inh: 12; USP17 block: 40*; USP28 inh: 5

Results for CCOc1ccc(NS(=O)(=O)c2c[nH]c3ccc([N+](=O)[O-])cc23)cc1 ?
USP30 inh: 63*; OTUD3 inh: 9; USP17 block: 53*; USP28 inh: 15

What do the screens show for `CCOc1nc2cccnc2n(CC(=O)Nc2ccccc2CC)c1=O`?
USP30 inh: -175; OTUD3 inh: -45; USP17 block: -20; USP28 inh: -33
